Test results taken from the supplement of paper PMC7556523.
Unmarked numbers belong to inactive results.

Tests used:
[1] = system: Sporothrix brasiliensis CBS 133006; experiment: growth inhibition relative to untreated control; higher = more growth inhibition (more antifungal activity), active = 80 or more; extreme values may be limits of the assay; details: 1 µM; 48 h
Method in brief: (§1)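 Before testing, the reference isolates were kept in brain heart infusion broth with 2% glucose at 36°C for 7 days to give yeast-form cells. These cells, at 1 x 10^5 CFU/ml, received library compounds at a final 1 μM and were held 48 h at 35°C in 5% CO2. Growth was checked by eye under an inverted light microscope and quantified spectrophotometrically in quadruplicate, and the value is percent growth inhibition versus untreated cells.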

[2] = system: Sporothrix schenckii ATCC 32286; experiment: as above; details: 1 µM; 48 h
Method in brief: as §1

| SMILES | growth inhibition [1] [%] | growth inhibition [2] [%] |
| --- | --- | --- |
| CC(C)n1ncc2c(C(=O)NCC(c3cccs3)N3CCOCC3)cc(-c3ccccc3)nc21 (stereo not drawn) | 2 | 12.8 |
| NC(CC(=O)c1ccc(Cl)cc1Cl)C(Cl)(Cl)Cl (stereo not drawn) | 9.25 | 14 |
| C[C@]1(O)C[C@@H](c2nc(-c3ccc4ccc(-c5ccccc5)nc4c3)c3c(N)nccn32)C1 | 6 | 23 |
| O=C1Nc2ccc(Br)cc2C12NCCc1c2[nH]c2ccccc12 (stereo not drawn) | 18.8 | 4.75 |
| CC(C)C(NC(=O)Cc1cccc2ccccc12)C(=O)Nc1cccc(C#N)c1 (stereo not drawn) | 4 | 9.25 |
| COc1ccc2nc(C)cc(OCC(=O)Nc3ccccc3OC)c2c1 | 6 | 0.75 |
| O=C(Nc1cccnc1)c1c(O)c2cccc3c2n(c1=O)CC3 | 19.5 | 11.2 |
| CC(C)(C)c1cnc(NC(=O)c2ccccc2O)s1 | 8 | 0 |
| CCCn1c(CNc2ccccc2O)nc2ccccc21 | 11.2 | 13.2 |
| CCN(CC)CCCCCCNc1cc(OC)cc2c(C)ccnc12 | 7 | 2.25 |
| c1cc(C2=NCCN2)cc(-c2cc(-c3ccc(C4=NCCN4)cc3)no2)c1 | 5.5 | 0 |
| O=C(C1CCN(c2cc(-n3cccc3)ncn2)CC1)N1CCc2ccccc2C1 | 6 | 10.2 |
| CC(C)C(C(=O)Nc1ccc(S(=O)(=O)N(C)C)cc1)c1ccc(Cl)cc1 (stereo not drawn) | 17.5 | 0.5 |
| CCN(CC)CCCN1CCN(C(=O)c2cccc(-c3noc(C(F)(F)F)n3)c2)CC1 | 25 | 0 |
| COc1ccccc1CNC(=O)c1cc(C2CC2)nc2c1cnn2C(C)C | 27.8 | 0 |
| CC(C(=O)N1CCCC1)N1CCN(S(=O)(=O)c2ccc(C(C)(C)C)cc2)CC1 (stereo not drawn) | 37.5 | 7 |
| CC(C)/N=c1\cc2n(-c3ccc(Cl)cc3)c3ccccc3nc-2cc1Nc1ccc(Cl)cc1 | 7.25 | 12.2 |
| COc1cccc(OC)c1C(=O)Nc1ccc(Cl)c(-c2nc3ccccc3s2)c1 | 7.75 | 0.75 |
| CN1CCN(S(=O)(=O)c2ccc(-c3ccc4c(Nc5ccc6nn[nH]c6c5)ccnc4c3)cc2)CC1 | 4.25 | 7.5 |
| COc1cc(-c2cc(-c3ccc(S(C)(=O)=O)cc3)cnc2N)ccc1O | 17.8 | 19.8 |
| COc1ccc2nccc(NC(=O)C3CCN(CCc4ccc(Cl)cc4)CC3)c2n1 | 39 | 0 |
| COc1ccc(C2=NCCN2)cc1-c1cn(-c2cccc(C3=NCCN3)c2)nn1 | 12.8 | 3 |

| SMILES | growth inhibition [1] [%] | growth inhibition [2] [%] |
| --- | --- | --- |
| OCCc1ccc(Nc2nccc(-c3nnc4ccccn34)n2)cc1 | 28.2 | 2.5 |
| CCCS(=O)(=O)N1CCC(CO)(Cc2ccccc2C(F)(F)F)CC1 | 0 | 0 |
| CC(=O)N1CCN(c2ccc(Oc3ccc(Cl)cc3O)cc2)CC1 | 3.5 | 0.75 |
| Cc1cc(NCC(C)C)c2[nH]nc(-c3ccccc3)c2n1 | 4.5 | 0.75 |
| Cn1ncc2c(N3CCOCC3)nc(NCCc3c[nH]c4ccccc34)nc21 | 8.25 | 0 |
| CCOC(=O)c1noc(N)c1-c1ccccc1 | 16.5 | 0 |
| CN1CCN(c2nccc3nc(-c4ccc(F)c(F)c4)[nH]c23)CC1 | 0 | 0 |
| Cc1cc(OCC(=O)Nc2ccc(C(C)C)cc2)n(C)c(=O)c1C#N | 3.5 | 8 |
| COc1cccc(NC(=O)c2c(NC(=O)c3cccnc3)sc3c2CCC3)c1 | 15.8 | 13.8 |
| COc1ccc(C2(C(=O)Nc3ccc(Br)cc3)CCCC2)cc1 | 59.8 | 13 |
| CC(C)(C)CN1C(=O)C(c2ccccc2)(c2ccccc2)N=C1N | 17.8 | 4.25 |
| CC1CCCCN1C(=O)NCCc1coc(-c2ccc(F)cc2)n1 (stereo not drawn) | 11 | 0 |
| CCc1ccc(C(NCc2nc(N)nc(N(C)C)n2)C(C)C)cc1 (stereo not drawn) | 0 | 8.75 |
| Cc1cc(OCC(=O)NCc2ccccc2)c2cc(Br)ccc2n1 | 10 | 4 |
| Cc1cc(C(=O)Nc2cnn(Cc3ccc(Cl)cc3Cl)c2)no1 | 5.75 | 12 |
| CNC(=O)CNc1nc(-c2ccccn2)nc2scc(-c3ccccc3)c12 | 9.5 | 3.75 |
| Cc1[nH]c2ccccc2c1C(c1cccs1)N1CCN(C)CC1 (stereo not drawn) | 4.75 | 15.2 |
| CN(C(=O)c1cc2c(-c3cncnc3)cccc2[nH]1)c1ccccc1 | 8.25 | 3.25 |
| Cc1cnc(N2CCN[C@@H](Cc3ccccc3)C2)nc1Oc1ccc(-n2ccnc2)cc1 | 2.75 | 6.5 |
| Cc1ccc(NC(=O)c2cc(S(=O)(=O)NC(C)(C)C)ccc2C)nc1 | 4.25 | 0 |
| O=[N+]([O-])c1cn2c(n1)OC[C@@H](OCc1ccc(OC(F)(F)F)cc1)C2 | 9 | 10.2 |
| CN1CCN(c2nccc3[nH]c(-c4cccc(F)c4)cc23)CC1 | 2.5 | 19.5 |
